From PubChem BioAssay (NCATS) come the findings set out here.

“And” between values parts separate entries of the source, which are not always exact repeats. Identical values can stand only once. Inconclusive results are not listed. Values without a mark were called inactive. The source made the active and inactive calls. Unless noted, the call rests on the fitted dose curve; in most records, active means well fitted curve in the direction sought with a large enough effect; inconclusive means small, poorly fitted or top-dose-only effect, or another doubt; inactive means no such curve, though single readings can be large; an effect the other way counts as inactive or inconclusive.
On the % scale 0 is the no-effect control and ±100 the full control effect; potency means the concentration at half of the fitted maximal effect.

Cytochrome P450 2C9 (Homo sapiens), sequence (P11712 whole entry, looked up): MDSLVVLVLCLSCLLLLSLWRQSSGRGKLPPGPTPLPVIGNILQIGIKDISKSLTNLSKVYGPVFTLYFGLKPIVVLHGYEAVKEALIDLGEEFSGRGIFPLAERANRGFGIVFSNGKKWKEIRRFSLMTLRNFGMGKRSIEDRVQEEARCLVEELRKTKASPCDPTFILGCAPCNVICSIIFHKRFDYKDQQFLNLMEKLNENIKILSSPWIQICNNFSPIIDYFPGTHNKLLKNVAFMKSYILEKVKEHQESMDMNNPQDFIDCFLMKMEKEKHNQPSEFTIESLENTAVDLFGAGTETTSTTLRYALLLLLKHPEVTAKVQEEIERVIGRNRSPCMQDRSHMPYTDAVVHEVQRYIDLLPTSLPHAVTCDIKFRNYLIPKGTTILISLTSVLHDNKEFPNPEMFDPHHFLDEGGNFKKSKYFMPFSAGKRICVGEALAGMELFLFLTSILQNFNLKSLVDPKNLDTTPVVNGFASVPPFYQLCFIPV

The first assay concerns the target Cytochrome P450 2C9 (Homo sapiens) (UniProt P11712). Nature of the assay: Cytochrome P450 family 2 subfamily C member 9 (CYP2C9) small molecule antagonists: luciferase biochemical (cell-free) qHTS assay (AID 1645842; active means well fitted curve in the direction sought with a large enough effect in the repeat runs; an effect the other way counts as inactive or inconclusive; further: nearly all actives have a fitted effect of over 55% in size). The settings on record: P450-Glo CYP2C9 enzyme assay, luciferin luminescence; series mostly up to 57.4 µM; activity change, negative = inhibition: at the top concentration. Summed up:
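P450-Glo CYP2C9 system: proluciferin substrate with enzyme in mix containing 0.4% BSA, 10 min at room temperature, then NADPH regeneration solution added and incubated 1 h at 37C. Detection reagent stopped reaction; luminescence read after 20 min as RLU.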
(Quantitative high-throughput screening tests each substance at several concentrations.)
In the case of `COc1ccc(-n2nc(C(N)=O)c3c2C(=O)N(c2ccc(N4CCCCC4=O)cc2)CC3)cc1`, the “activity change, negative = inhibition” value is -23.8%.
With `CNC(=O)c1cc(Oc2ccc(NC(=O)Nc3cc(C(C)(C)C)nn3-c3ccc4ncccc4c3)c(F)c2)ccn1`, the Potency is 6.74 µM (active).
`Nc1ncnc2c1c(-c1cnc3[nH]ccc3c1)nn2C1CCCC1`: the Potency was 0.425 µM (active).
Turning to `C1Cc2[nH]nc(-c3nn[nH]n3)c2C1`, the “activity change, negative = inhibition” value was -2.44%.
As to `Nc1nc(Nc2ccc(S(N)(=O)=O)cc2)nn1C(=O)c1c(F)cccc1F`, the Potency was 0.12 µM (active).
Still for that read-out and setting: to `COc1ccc(F)c(F)c1C(=O)c1cnc(NC2CCN(S(C)(=O)=O)CC2)nc1N` belongs 10.7 µM (active) and 19 µM (active).
With `CC[C@@H]1C(=O)N(C)c2cnc(Nc3ccc(C(=O)NC4CCC(N5CCN(CC6CC6)CC5)CC4)cc3OC)nc2N1C(C)C` (stereo partly drawn), the Potency was 7.56 µM (active) and 12 µM (active).
Same read-out and setting: to `Cc1[nH]nc2ccc(-c3cncc(OC[C@@H](N)Cc4ccccc4)c3)cc12` belongs 9.52 µM (active); to `C=CC(=O)Nc1cccc(Oc2nc(Nc3ccc(N4CCN(C)CC4)cc3OC)ncc2Cl)c1`, 13.5 µM (active); to `Cc1cnc(-c2cnc(NCCNc3ccc(C#N)cn3)nc2-c2ccc(Cl)cc2Cl)[nH]1`, 1.51 µM (active).
Same read-out and setting: to `COc1ccc(-c2cc3c(C)nc(N)nc3n(C3CCC(OCCO)CC3)c2=O)cn1` (stereo not drawn) belongs 5.35 µM (active) and 4.25 µM (active).
Turning to `Nc1ccc(S(=O)(=O)Nc2ncccn2)cc1`, the “activity change, negative = inhibition” value is 5.79%.
`COc1cc(C)c(Sc2cnc(NC(=O)c3ccc(CNC(C)C(C)C)cc3)s2)cc1C(=O)N1CCN(C(C)=O)CC1` (stereo not drawn): the Potency was 0.536 µM (active).
The same measure, in the same setting: to `Cn1cc(-c2ccncc2)c(-c2ccc(OCc3ccc4ccccc4n3)cc2)n1` belongs 0.601 µM (active); to `O=C(O)C1(Cc2cccc(Nc3nccs3)n2)CCC(Oc2cccc(Cl)c2F)CC1` (stereo not drawn), 7.56 µM (active); to `C=CC(=O)Nc1cccc(Oc2nc(Nc3ccc(N4CCN(C)CC4)cc3)ncc2Cl)c1`, 2.39 µM (active).
Same read-out and setting: to `CNC(=O)c1ccc(N2C(=S)N(c3cnc(C#N)c(C(F)(F)F)c3)C(=O)C23CCC3)cc1F` belongs 6.74 µM (active).
In the case of `Nc1ccn([C@@H]2CS[C@H](CO)O2)c(=O)n1`, the “activity change, negative = inhibition” value is -12.7%.
`CN(C1CCc2c(c3ccccc3n2CC(=O)O)C1)S(=O)(=O)c1ccc(F)cc1` (stereo not drawn): the Potency was 19 µM (active) and 13.5 µM (active).
Regarding `CCCNC(=O)Nc1ccc(Oc2ncnc3cc(OC)c(OC)cc23)cc1Cl`, the “activity change, negative = inhibition” value was 7.09%.
For the compound `O=C(O)c1ccc2c(c1)nc(Nc1cccc(Cl)c1)c1ccncc12`, the Potency is 12 µM (active).

Tested on in a further assay: not listed separately
Nature of the assay: Primary qHTS for inhibitors of nuclear receptor binding SET domain protein 2 (NSD2) in an isogenic RCH-ACV NSD2 p.E1099K mutant (9B) (AID 1645876). Further: nearly all actives have a fitted effect of over 70% in size. The settings on record: RCH-ACV (leukaemia line) NSD2 E1099K (9B) viability, CellTiter-Glo, 72 h; series mostly up to 44.9 µM; activity change, negative = viability loss: at the top concentration.
`COc1ccc(-n2nc(C(N)=O)c3c2C(=O)N(c2ccc(N4CCCCC4=O)cc2)CC3)cc1`: the “activity change, negative = viability loss” value is -21%.
Take `CNC(=O)c1cc(Oc2ccc(NC(=O)Nc3cc(C(C)(C)C)nn3-c3ccc4ncccc4c3)c(F)c2)ccn1`: the Potency was 3.65 µM (active) and 4.17 µM (active).
Still for that read-out and setting: to `Nc1ncnc2c1c(-c1cnc3[nH]ccc3c1)nn2C1CCCC1` belongs 365 nM (active) and 417 nM (active).
For `CN(C)c1nc(Cc2ccc(NC(=O)c3ccc4ccccc4c3)cc2)nc(Cl)c1CC(=O)O`, the compound was called inactive.
`CN(c1ncccc1CNc1nc(Nc2ccc3c(c2)CC(=O)N3)ncc1C(F)(F)F)S(C)(=O)=O`: the Potency is 5.17 µM (active).
The same measure, in the same setting: to `COc1cc2c(Nc3ccc(NC(=O)c4ccccc4)cc3)ncnc2cc1OCCCN1CCOCC1` belongs 5.15 µM (active) and 4.68 µM (active); to `C[C@@H](Oc1cc(-n2cnc3ccc(CN4CCN(C)CC4)cc32)sc1C(N)=O)c1ccccc1C(F)(F)F`, 0.0295 µM (active).
As to `Cc1cn2cc(C(=O)N(C)CCO)cc(N[C@@H]3CCOc4cccc(C)c43)c2n1`, the “activity change, negative = viability loss” value is 3.09%.
Regarding `C1Cc2[nH]nc(-c3nn[nH]n3)c2C1`, the compound was classed as inactive.
For the compound `Nc1nc(Nc2ccc(S(N)(=O)=O)cc2)nn1C(=O)c1c(F)cccc1F`, the Potency was 1.63 µM (active) and 2.35 µM (active).
Same read-out and setting: to `COc1ccc(F)c(F)c1C(=O)c1cnc(NC2CCN(S(C)(=O)=O)CC2)nc1N` belongs 325 nM (active) and 662 nM (active); to `CC[C@@H]1C(=O)N(C)c2cnc(Nc3ccc(C(=O)NC4CCC(N5CCN(CC6CC6)CC5)CC4)cc3OC)nc2N1C(C)C` (stereo partly drawn), 36.5 nM (active) and 16.3 nM (active) and 41.7 nM (active); to `Cc1[nH]nc2ccc(-c3cncc(OC[C@@H](N)Cc4ccccc4)c3)cc12`, 325 nM (active) and 263 nM (active).
Still for that read-out and setting: to `Cc1ccc(NC(=O)C2(c3ccc4c(c3)OC(F)(F)O4)CC2)nc1-c1cccc(C(=O)O)c1` belongs “inactive”; to `CCn1nnc2c(N3CCOCC3)nc(-c3ccc(NC(=O)Nc4ccc(C(=O)N5CCN(C)CC5)cc4)cc3)nc21`, 18.3 nM (active) and 41.7 nM (active); to `C=CC(=O)Nc1cccc(Oc2nc(Nc3ccc(N4CCN(C)CC4)cc3OC)ncc2Cl)c1`, 5.15 µM (active) and 8.33 µM (active).
On the same count and under the same terms, to `Cc1cnc(-c2cnc(NCCNc3ccc(C#N)cn3)nc2-c2ccc(Cl)cc2Cl)[nH]1` belongs 4.59 µM (active) and 3.72 µM (active).
`COc1ccc(-c2cc3c(C)nc(N)nc3n(C3CCC(OCCO)CC3)c2=O)cn1` (stereo not drawn): the Potency was 20.5 nM (active) and 41.7 nM (active).
On the same count and under the same terms, to `CCN1CCN(CC(=O)Nc2ccc(-c3cccc4c(=O)cc(N5CCOCC5)oc34)c3sc4ccccc4c23)CC1` belongs 66.8 nM (active) and 257 nM (active); to `COc1cc(C)c(Sc2cnc(NC(=O)c3ccc(CNC(C)C(C)C)cc3)s2)cc1C(=O)N1CCN(C(C)=O)CC1` (stereo not drawn), 8.33 µM (active) and 7.28 µM (active); to `Cn1cc(-c2ccncc2)c(-c2ccc(OCc3ccc4ccccc4n3)cc2)n1`, 12.9 µM (active).
For the compound `O=C(O)C1(Cc2cccc(Nc3nccs3)n2)CCC(Oc2cccc(Cl)c2F)CC1` (stereo not drawn), the Potency was 1.45 µM (active).
Turning to `C=CC(=O)Nc1cccc(Oc2nc(Nc3ccc(N4CCN(C)CC4)cc3)ncc2Cl)c1`, the Potency was 728 nM (active) and 2.09 µM (active).
Regarding `CNC(=O)c1ccc(N2C(=S)N(c3cnc(C#N)c(C(F)(F)F)c3)C(=O)C23CCC3)cc1F`, the “activity change, negative = viability loss” value was 9.35%.
Turning to `CC(C)(C)OC(=O)Nc1ccc(-c2cc(C(=O)NCCCCCCC(=O)NO)no2)cc1`, the Potency is 1.48 µM (active).
Same read-out and setting: to `CCCCOc1c(C(=O)c2c(F)cc(C)cc2F)cnc2n[nH]cc12` belongs 0.817 µM (active).
For `Nc1ccn([C@@H]2CS[C@H](CO)O2)c(=O)n1`, the outcome was inactive.
As to `CN(C1CCc2c(c3ccccc3n2CC(=O)O)C1)S(=O)(=O)c1ccc(F)cc1` (stereo not drawn), the Potency result was “inactive”.
Still for that read-out and setting: to `COc1cc(C(=O)N2CCC(N3CCN(C)CC3)CC2)ccc1Nc1ncc2c(n1)N(C)c1ccccc1C(=O)N2C` belongs 1.15 µM (active) and 1.48 µM (active); to `Nc1ccc(C(=O)c2cc3c(ccc4ccccc43)[nH]2)cc1`, 2.41 µM (active).
On the same count and under the same terms, to `COc1cc2c(cc1-c1c(C)noc1C)ncc1[nH]c(=O)n([C@H](C)c3ccccn3)c12` belongs 0.468 µM (active).
Same read-out and setting: to `O=C(O)c1ccc2c(c1)nc(Nc1cccc(Cl)c1)c1ccncc12` belongs 4.59 µM (active) and 2.95 µM (active).
